The record followed here is PubChem BioAssay (NCI).

The panel holds about 83,000 compounds, 20% with a hit somewhere; the sample as a whole holds those more often.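 48-hour exposure, single concentration, 96-well plates; percent growth endpoint where 0 means no net growth. Active: below 10.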 A number with no mark means an inactive call. Active and inactive are the calls of the source.

Some test systems named below: NCI-H23 lung; NCI-H226 lung; NCI-H322M lung; HOP-62 NSCLC; NCI-H460 lung; HOP-92 NSCLC; NCI-H522 lung; A549/ATCC NSCLC; 786-0 renal; COLO 205 colon; DU-145 prostate; K-562 leukemia; MALME-3M melanoma; MDA-MB-231 breast; RXF 393 renal; SF-268 CNS; SF-295 CNS; SF-539 CNS; UACC-257 melanoma; M14 melanoma.
Holding throughout (experiment): NCI-60 one-dose screen, 48 h (100 = growth as untreated, 0 = no growth, -100 = all killed)
Conditions in all cases: 10 µM unless noted

As to `CCOC(=O)c1cnn(CC(C)O)c1NC(=O)NCc1cccc(F)c1` (stereo not given), the growth in the experiment with NCI-H23 lung was 97.5%; in the experiment with NCI-H226 lung, 103%; in the experiment with NCI-H322M lung it was 97.7%; with HOP-62 NSCLC it was 100%; with NCI-H460 lung, 105%; in the experiment on HOP-92 NSCLC it was 68%. Further, the growth is 66% in the experiment with NCI-H522 lung; 100% with A549/ATCC NSCLC; 95.1% in the experiment on 786-0 renal; 118% in the experiment with COLO 205 colon; 96.7% in the experiment on DU-145 prostate; 81.1% with K-562 leukemia. Further, the growth was 99.2% in the experiment on MALME-3M melanoma; 106% in the experiment on MDA-MB-231 breast; 111% in the experiment with RXF 393 renal; 101% in the experiment on SF-268 CNS; 99.9% with SF-295 CNS; 98.2% in the experiment with SF-539 CNS. In addition, the growth in the experiment with UACC-257 melanoma is 99.7%; in the experiment with M14 melanoma it was 83.2%.
With `O=C(O)CCCCCCCCCCN1C(=O)/C(=C2/C(=O)N(CC(=O)O)c3ccc(Br)cc32)SC1=S`, the growth is 92.8% with NCI-H23 lung; 98.1% in the experiment on NCI-H226 lung; 97% in the experiment with NCI-H322M lung; 102% with HOP-62 NSCLC; 105% in the experiment on NCI-H460 lung; 80.7% in the experiment on HOP-92 NSCLC. For the same molecule, the growth with NCI-H522 lung is 90.1%; with A549/ATCC NSCLC, 92%; in the experiment on 786-0 renal, 54.7%; with COLO 205 colon it was 110%; in the experiment on DU-145 prostate it was 106%; in the experiment with K-562 leukemia, 69.6%. Moreover, the growth in the experiment with MALME-3M melanoma is 96.9%; with MDA-MB-231 breast it was 92.3%; in the experiment with RXF 393 renal, 113%; in the experiment with SF-268 CNS it was 96.9%; in the experiment with SF-295 CNS, 103%; in the experiment on SF-539 CNS it was 104%. Further, the growth with UACC-257 melanoma was 97.9%; with M14 melanoma, 96.3%.
As for `COc1ccc(C(=O)/C=C/c2ccccc2)cc1S(N)(=O)=O`, the growth in the experiment on NCI-H23 lung is 79.6%; with NCI-H226 lung, 82.5%; in the experiment on NCI-H322M lung, 71.4%; with HOP-62 NSCLC it was 86.9%; in the experiment with NCI-H460 lung it was 53.6%; with HOP-92 NSCLC, 95.7%. For the same molecule, the growth in the experiment on NCI-H522 lung was 76%; with A549/ATCC NSCLC it was 65.7%; in the experiment on 786-0 renal, 64.6%; with COLO 205 colon, 98.2%; in the experiment with DU-145 prostate it was 41.7%; in the experiment with K-562 leukemia, 7.9% (active). Moreover, the growth with MALME-3M melanoma is 93.6%; with MDA-MB-231 breast, 71.5%; in the experiment on RXF 393 renal, 80.6%; in the experiment with SF-268 CNS, 63.3%; in the experiment on SF-295 CNS, 91.1%; in the experiment on SF-539 CNS, 60.2%. The values for the growth with UACC-257 melanoma and with M14 melanoma were 90.9% and 82.8%, respectively.
Take `CCCC(=O)NC(c1ccc2c(c1)OCO2)c1cc(Cl)c2cccnc2c1O` (stereo not given): the growth in the experiment on NCI-H23 lung is 48.3%; in the experiment on NCI-H226 lung, 50.4%; with NCI-H322M lung, 42.1%; in the experiment on HOP-62 NSCLC it was 23.1%; in the experiment on NCI-H460 lung, 22.7%; in the experiment on HOP-92 NSCLC, 39.4%. Also, the growth in the experiment on NCI-H522 lung is 13.8%; with A549/ATCC NSCLC, 30.7%; in the experiment on 786-0 renal, 32.4%; in the experiment with COLO 205 colon, 11.5%; in the experiment on DU-145 prostate, 53.7%; in the experiment with K-562 leukemia it was 11.4%. The growth in the experiment with MALME-3M melanoma was 42.5%; in the experiment with MDA-MB-231 breast, 34.9%; in the experiment with RXF 393 renal it was 59.9%; with SF-268 CNS it was 37.7%; with SF-295 CNS, 12.7%; in the experiment with SF-539 CNS it was 18.6%. The values for the growth in the experiment with UACC-257 melanoma and in the experiment on M14 melanoma were 37.8% and 26.3%, respectively.
For the molecule `CC(C)C1C2=C(NCCN1C(=O)c1ccncc1)C(C)(C)N(Cc1ccccc1)C2=O` (stereo not given), the growth in the experiment with NCI-H23 lung was 99.6%; in the experiment with NCI-H226 lung, 107%; in the experiment with NCI-H322M lung, 110%; in the experiment on HOP-62 NSCLC it was 103%; in the experiment with NCI-H460 lung, 116%; with HOP-92 NSCLC, 103%. Further, the growth in the experiment on NCI-H522 lung is 80.9%; in the experiment with A549/ATCC NSCLC it was 95.2%; with 786-0 renal, 105%; in the experiment on COLO 205 colon it was 109%; in the experiment with DU-145 prostate, 105%; in the experiment on K-562 leukemia it was 98.1%. The growth with MALME-3M melanoma was 96.6%; with MDA-MB-231 breast it was 100%; with RXF 393 renal, 126%; with SF-268 CNS, 96.9%; in the experiment on SF-295 CNS, 96.5%; in the experiment on SF-539 CNS it was 108%. Also, the results for the growth in the experiment with UACC-257 melanoma and with M14 melanoma were 105% and 101%, respectively.
On to `O=C(NN1C(=O)CSC1c1cccc([N+](=O)[O-])c1)c1ccc(NC(=O)c2ccccn2)cc1` (stereo not given), for which the growth in the experiment with NCI-H23 lung is 94.4%; in the experiment with NCI-H226 lung, 106%; with NCI-H322M lung, 90.5%; with HOP-62 NSCLC it was 95.4%; in the experiment with NCI-H460 lung, 102%; in the experiment with HOP-92 NSCLC, 104%. Also, the growth in the experiment with NCI-H522 lung is 95.3%; with A549/ATCC NSCLC, 100%; with 786-0 renal, 96.9%; in the experiment on COLO 205 colon it was 103%; in the experiment with DU-145 prostate, 94.1%; in the experiment on K-562 leukemia, 100%. Moreover, the growth with MALME-3M melanoma was 94.4%; in the experiment on MDA-MB-231 breast it was 113%; in the experiment with RXF 393 renal it was 115%; in the experiment on SF-268 CNS it was 96.1%; with SF-295 CNS it was 97.2%; in the experiment with SF-539 CNS it was 99.8%. The values for the growth in the experiment with UACC-257 melanoma and in the experiment with M14 melanoma were 99% and 102%, respectively.
Turning to `CCCOC(=O)Nc1nc2ccc(SCC)cc2s1`, the growth with NCI-H23 lung was 91.9%; in the experiment on NCI-H226 lung, 92.9%; with NCI-H322M lung, 99.3%; in the experiment on HOP-62 NSCLC, 81.4%; in the experiment with NCI-H460 lung, 79.6%; in the experiment with HOP-92 NSCLC it was 96.1%. Also, the growth in the experiment on NCI-H522 lung was 65.6%; in the experiment on A549/ATCC NSCLC, 80.5%; in the experiment on 786-0 renal, 93.9%; with COLO 205 colon it was 72.2%; in the experiment on DU-145 prostate, 94.6%; with K-562 leukemia it was 26.2%. Besides, the growth in the experiment with MALME-3M melanoma is 77.9%; with MDA-MB-231 breast it was 82.9%; in the experiment on RXF 393 renal it was 95.8%; with SF-268 CNS, 92.8%; in the experiment on SF-295 CNS it was 80.8%; with SF-539 CNS, 80.9%. Besides, the growth was 96.4% in the experiment on UACC-257 melanoma and 46.5% in the experiment with M14 melanoma.
On to `Cc1ccc(C)c2c1sc1nc(N3CCOCC3)c(C#N)c(=O)n12`, for which the growth in the experiment on NCI-H23 lung was 76.1%; in the experiment with NCI-H226 lung, 89.6%; in the experiment on NCI-H322M lung, 107%; in the experiment on HOP-62 NSCLC, 94.2%; in the experiment with NCI-H460 lung, 94.9%; with HOP-92 NSCLC it was 71.7%. Also, the growth in the experiment with NCI-H522 lung is 94.8%; in the experiment with A549/ATCC NSCLC, 98.4%; in the experiment on 786-0 renal it was 104%; with COLO 205 colon, 104%; with DU-145 prostate, 103%; in the experiment with K-562 leukemia it was 151%. In addition, the growth is 97.1% in the experiment with MALME-3M melanoma; 92% in the experiment with MDA-MB-231 breast; 114% in the experiment with RXF 393 renal; 88% in the experiment on SF-268 CNS; 61.7% in the experiment on SF-295 CNS; 96.4% in the experiment with SF-539 CNS. The growth in the experiment with UACC-257 melanoma was 112%; with M14 melanoma, 92.9%.
